Compound activity from PubChem BioAssay.
DUSP3 inh: DUSP3 (human) phosphatase inhibition; recombinant VHR phosphatase, pNPP absorbance; 0.52% of 290,000 active; P51452; inhibition, % at 13.3 µM; in the data active = inhibition above about 50%
Target sequence (P51452 whole entry, looked up): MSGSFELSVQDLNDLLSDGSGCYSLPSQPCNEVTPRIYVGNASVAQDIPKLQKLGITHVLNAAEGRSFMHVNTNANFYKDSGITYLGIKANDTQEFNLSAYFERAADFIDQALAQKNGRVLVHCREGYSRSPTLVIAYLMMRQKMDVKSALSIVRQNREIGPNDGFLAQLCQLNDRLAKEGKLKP
Mtb hypoxia inh: reduces hypoxia-regulated biosensor signal in M. tuberculosis; M. tuberculosis hypoxia-regulated fluorescent reporter, fluorescence; fluorescence inhibition, % (concentration not given with the values); 0.1% of 300,000 active; AID 1159583; in the data active = fluorescence inhibition mostly above about 23%, no sharp cut-off; inactive = mostly below about 17%
FBA Mtb inh: inhibits M. tuberculosis FBA enzyme | purified M. tuberculosis FBA, fluorescence read-out | P9WQA3 | 2.3% of 360,000 active | inhibition, % at 1 µM | AID 588726; in the data active = inhibition above about 27%;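 also: 0% = vehicle and 100% = reference inhibitor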
Target sequence (P9WQA3 whole entry, looked up): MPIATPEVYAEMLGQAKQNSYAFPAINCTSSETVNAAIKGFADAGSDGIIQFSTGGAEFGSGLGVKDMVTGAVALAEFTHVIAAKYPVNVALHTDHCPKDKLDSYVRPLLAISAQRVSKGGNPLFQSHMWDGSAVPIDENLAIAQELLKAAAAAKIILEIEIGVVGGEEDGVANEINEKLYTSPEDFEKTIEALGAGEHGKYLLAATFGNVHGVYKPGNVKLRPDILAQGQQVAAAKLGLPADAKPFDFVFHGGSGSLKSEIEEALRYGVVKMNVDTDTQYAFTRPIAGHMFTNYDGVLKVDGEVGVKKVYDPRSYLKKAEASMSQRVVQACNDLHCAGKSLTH
Mtb bLac sens: beta-lactam sensitization of Mtb H37Rv | M. tuberculosis H37Rv growth with meropenem, percent inhibition | inhibition, % at 25 µM | 0.27% of 330,000 active | AID 434955; call rule not given here;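 also: growth measured after seven days incubation then overnight dye step; 0% = bacteria only wells and 100% = bacteria with antibiotic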
GDH-TPI counter: counter-screen for M. tuberculosis FBA inhibitors: GDH-TPI coupled enzymes | inhibition, % at 4.8 µM | 1.2% of 360,000 active | GDH-TPI coupled enzyme counterscreen, NADH absorbance; in the data active = inhibition above about 30%;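 also: 0% = DMSO wells and 100% = wells lacking the enzyme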
Starred values were filed as active, the others as inactive; . = no result given; + = active, no number. Hits are enriched below; roughly 3.6% of the tested compounds scored in any of these assays.

SMILES	DUSP3 inh	Mtb hypoxia inh	FBA Mtb inh	Mtb bLac sens	GDH-TPI counter
Cc1c(Cl)ccc2c(C(N)=O)cc(-c3ccccn3)nc12	3	0	0	0	2
CC1CCCC(C)N1N=Cc1ccc(C(=O)O)cc1 (stereo unspecified)	.	-11	.	.	.
O=C(C[n+]1ccccc1)NN=Cc1ccccc1[N+](=O)[O-]	.	4	.	.	.
c1ccc(-c2cn(CC3CCC(C4CCC(Cn5cc(-c6ccccn6)nn5)O4)O3)nn2)nc1 (stereo unspecified)	.	-2	.	.	.
COc1ccc2c(c1)C[C@]1(C)c3ccccc3C(=O)N(Cc3ccccc3)C21 (stereo partly specified)	.	3	.	.	.
CCOc1ccc(OCCNC(=O)c2ccc3c(c2)nnn3CC)cc1	.	13	2	-2	3
COCCCNC(=O)c1c(N)n(-c2cccc(S(N)(=O)=O)c2)c2nc3ccccc3nc12	2	-6	138*	10	2
O=C(O)C1CCN(C(=O)COc2ccc3c(c2)oc(=O)c2ccccc23)CC1	25	.	138*	-9	11
CCOc1ccc(-c2c(C(=O)NN=Cc3ccc(O)cc3)nnn2-c2nonc2N)cc1	.	10	.	.	.
Cc1cccn2c(=O)c3cc(C#N)c(=NC(=O)c4cccs4)n(CCCOC(C)C)c3nc12	-5	-5	+	2	12
Cc1cc2oc(=O)cc(CN3CCOCC3)c2c(C)c1Cl	23	10	137*	4	-6
CC(C)(C)OC(=O)CNC(=O)c1[nH]cnc1C(=O)NC(Cc1ccccc1)C(=O)OCc1ccccc1 (stereo unspecified)	.	-1	.	.	.
Cc1ccc(CN2C(CC(C)C)COCCS2(=O)=O)cc1 (stereo unspecified)	.	2	.	.	.
Cc1ccc[n+](CC(=O)Nc2ccc([N+](=O)[O-])cc2)c1	11	3	2	-6	42*
O=C(/C=C/NCc1cccnc1)c1ccc(Br)cc1	.	-11	-3	-1	54*
CC(=NNc1cc(Cl)nc(C)n1)c1ccccc1	.	3	.	.	.
CCCn1c(SCC(=O)NC(C)(C)C)nnc1-c1ccco1	53*	8	-3	-1	-8
CC(=O)Oc1ccc2ccc(=O)oc2c1	21	.	+	-1	9
CNc1oc(/C=C/c2cccc(OC)c2)nc1C#N	9	7	+	6	28
CCC(C)C(N)c1cn(C(CCC(=O)O)C(=O)N2CCNCC2)nn1 (stereo unspecified)	.	2	.	.	.
CC1CN(C(C)CO)C(=O)c2cc(NC(=O)Cn3cnnn3)ccc2OC1CN(C)Cc1ccc(Oc2ccccc2)cc1 (stereo unspecified)	.	11	.	.	.
Cc1ccc2nc3c(cc(C(=O)NCC4CCCO4)c(=N)n3CC3CCCO3)c(=O)n2c1 (stereo unspecified)	-10	0	+	2	2
N/C(=N\N=C\c1ccc(O)cc1O)N[N+](=O)[O-]	11	.	1	-8	36*
COC(=O)C1CC2CCC(O)CC2N1Cc1ccccc1OC(=O)c1cccs1 (stereo unspecified)	.	2	.	.	.
CCOC(=O)/C(C#N)=C/c1ccc(-c2ccsc2C(=O)OC)o1	53*	1	1	7	5
SMILES	DUSP3 inh	Mtb hypoxia inh	FBA Mtb inh	Mtb bLac sens	GDH-TPI counter
CCOCCCn1c(=NC(=O)c2cccnc2)c(C(=O)OCC)cc2c(=O)n3ccccc3nc21	26	7	145*	-17	12
COc1cccc(-n2c(SCC(=O)N3CCOCC3)nc3c([nH]c4ccccc43)c2=O)c1	.	-11	0	-3	33*
Cc1ccc(-c2noc(C3CCCN(C(=O)c4cccc(F)c4)C3)n2)cc1 (stereo unspecified)	-24	-1	1	7	-10
CS(=O)(=O)c1ccc2nc(NC(=O)c3ccc(NS(=O)(=O)c4cccc([N+](=O)[O-])c4)cc3)sc2c1	11	0	0	0	89*
CC(C)C(=O)c1ccc(O)c(O)c1	8	4	7	7	38*
CN(Cc1ccco1)S(=O)(=O)c1nnc(NC(=O)c2ccc(F)cc2)s1	-4	-6	9	20	38*
CCCCC(NC(=O)Cc1c(C)c2cc3c4c(oc3c(C)c2oc1=O)CCCC4)C(=O)O (stereo unspecified)	52*	0	12	-4	1
Cc1cccc(Nc2nc(-c3c(C)nc4ccccn34)cs2)c1	24	21	1	3	7
COc1ccc(-n2cc(-c3ccc(OC)c(OC)c3)[nH]c2=S)cc1	51*	.	0	13	6
COc1ccc(C2CC(c3ccccc3)=NN2c2ccc(N)cc2)cc1 (stereo unspecified)	15	6	0	83	15
CCOc1cc(/C=N/NC(=O)c2cc(-c3cccc(OC)c3)nc3ccccc23)ccc1O	.	.	0	0	37*
COC(=O)c1c(C#N)c(N)nc2c1CCC2	13	14	130*	-6	1
O=C(O)C=CC(=O)NCc1cn(-c2ccccc2)nc1-c1cccc(Br)c1	.	1	.	.	.
CN=c1scc(-c2ccccc2F)n1/N=C(\C)c1cccnc1	58*	.	1	53	8
COc1ccc(/C=[N+](\[O-])C2N(c3ccccc3)C(=S)SC2(C)C)cc1OC (stereo unspecified)	-3	15	-2	-3	32*
N#CCC(=O)NN=Cc1ccc(SCC(=O)Nc2ccccc2)o1	.	2	.	.	.
CC(=NNC(=S)NCCc1ccccc1)c1ccc(C)cc1	.	8	.	.	.
CCCCCC(=O)Nc1cccc(C2=NOC3(C2)CC(C(N)=O)N(C(=O)CC)C3)c1 (stereo unspecified)	.	-13	.	.	.
C=C(C)c1cccc(C(C)(C)NC(=O)Nc2ccc(C)cn2)c1	22	7	0	5	-1
COc1cccc(/C=N/NC(=O)c2[nH]c(C)c(C(=O)N/N=C/c3cccc(OC)c3O)c2C)c1O	-20	.	1	1	43*
C=C1CCN(C(CC(C)C)C(=O)N2CCCC2)S(=O)(=O)c2ccccc21 (stereo unspecified)	.	13	.	.	.
CCCCn1c(N)c(-c2nc3ccccc3o2)c2c([N+](=O)[O-])nn(C)c(=O)c21	55*	11	2	-2	19
CCn1ccc(C(=O)Nc2sc3c(c2C(=O)OC)CCC3)n1	2	3	8	73	10
COc1ccc(/C(C)=N/Nc2ccc(C(=O)O)cc2)cc1OC	2	.	4	10	56*
O=C1NCCCC1C(=O)NN=Cc1cccc(Cl)c1 (stereo unspecified)	.	2	.	.	.
CCCOc1ccc(-c2nc(C#N)c(NCC3CCCO3)o2)cc1 (stereo unspecified)	19	10	121*	98	17
COc1ccc(/C=C\c2nc(=O)c3ccccc3o2)cc1	6	.	2	.	26
FC(F)(F)c1cc(-c2ccc(Cl)cc2)nc2ncnn12	-24	.	142*	-2	18
CC(=NNC(=O)CCC1C(=O)NN=C1C)c1ccc([N+](=O)[O-])cc1 (stereo unspecified)	.	2	.	.	.
CC(=O)Nc1ccc2nc(NC(=O)c3cccs3)sc2c1	21	23	-2	85	53*
